Data on 40 compounds can be found in the supplement of paper PMC9023506.

Where a name gives a salt, the structure may show the parent alone.

The test concerns Danio rerio larvae (5 dpf). Briefly: habituation to 1-s acoustic pulses, difference vs DMSO (percentage points (treated minus DMSO)); higher = more of the behaviour than the DMSO vehicle control. The note with it: 10 µM; exposure time: 3 h pre-incubation + 3 h imaging. As for the experimental part: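 5-dpf wild-type zebrafish larvae were imaged in 96-well plates. They were treated with 190 Tocris FDA-approved drugs at 10 µM (1 µl/ml DMSO) for 3 h before and 3 h during imaging at 28.5 °C, 48 larvae per drug. Automated image analysis gave % time moving and optomotor responses. Values are drug group mean minus DMSO vehicle mean (n=844), in percentage points, for 10 behaviours.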
In the case of `Nc1nc2c(ncn2COCCO)c(=O)[nH]1` [Acyclovir], the “habituation to 1-s acoustic pulses” value came out at 1.89.
The same measure for `Nc1nc(NC2CC2)c2ncn([C@H]3C=C[C@@H](CO)C3)c2n1` [Abacavir hemisulfate]: 3.08; for `O=c1n(CCCN2CCN(c3cccc(Cl)c3)CC2)nc2ccccn12` [Trazodone hydrochloride]: -10.7.
The same measure for `CNS(=O)(=O)Cc1ccc2[nH]cc(CCN(C)C)c2c1` [Sumatriptan succinate]: -0.62.
In the case of `O=C(O)C[C@H](O)C[C@H](O)/C=C/c1c(C2CC2)nc2ccccc2c1-c1ccc(F)cc1` [Pitavastatin calcium], the “habituation to 1-s acoustic pulses” value is -6.74.
As for `COc1ccc(Cl)cc1C(=O)NCCc1ccc(S(=O)(=O)NC(=O)NC2CCCCC2)cc1` [Glibenclamide], the figure is -1.87; as for `CC(C)(C#N)c1cc(Cn2cncn2)cc(C(C)(C)C#N)c1` [Anastrozole], 6.34.
As for `NS(=O)(=O)c1cc(C(=O)O)c(NCc2ccco2)cc1Cl` [Furosemide], the figure is 1.08; as for `O=c1[nH]c(=O)n([C@H]2C[C@H](O)[C@@H](CO)O2)cc1C(F)(F)F` [Trifluorothymidine], 4.64; as for `COC(=O)C1=C(C)NC(C)=C(C(=O)OC(C)C)C1c1cccc2nonc12` (stereo not given) [Isradipine], -13.5.
The same measure for `CC(C)CN(C[C@@H](O)[C@H](Cc1ccccc1)NC(=O)O[C@H]1CO[C@H]2OCC[C@H]21)S(=O)(=O)c1ccc(N)cc1` [Darunavir]: -1.13; for `CC(=O)Oc1cc2c(s1)CCN(C(C(=O)C1CC1)c1ccccc1F)C2` (stereo not given) [Prasugrel]: 2.1.
For `COc1ccccc1Oc1c(NS(=O)(=O)c2ccc(C(C)(C)C)cc2)nc(-c2ncccn2)nc1OCCO` [Bosentan], the “habituation to 1-s acoustic pulses” value was 4.23.
For `CCc1c2c(nc3ccc(OC(=O)N4CCC(N5CCCCC5)CC4)cc13)-c1cc3c(c(=O)n1C2)COC(=O)[C@]3(O)CC`, the “habituation to 1-s acoustic pulses” value stood at 10.3.
Take `Clc1ccc2nsnc2c1NC1=NCCN1` [Tizanidine hydrochloride]: the “habituation to 1-s acoustic pulses” value is -2.36.
Consider `O=C(O[C@@H]1C[C@@H]2C[C@H]3C[C@H](C1)N2CC3=O)c1c[nH]c2ccccc12` [Dolasetron mesylate], for which the “habituation to 1-s acoustic pulses” value amounted to 2.06.
As for `CN(CCOc1ccc(CC2SC(=O)NC2=O)cc1)c1ccccn1` (stereo not given) [Rosiglitazone], the figure is 0.476; as for `Cc1cccc(C)c1OCC(C)N` (stereo not given) [Mexiletine hydrochloride], 5.97.
In the case of `N#Cc1ccc(C(c2ccc(C#N)cc2)n2cncn2)cc1` [Letrozole], the “habituation to 1-s acoustic pulses” value came to 2.44.
The same measure for `C[C@@H](O[C@H]1OCCN(Cc2n[nH]c(=O)[nH]2)[C@H]1c1ccc(F)cc1)c1cc(C(F)(F)F)cc(C(F)(F)F)c1` [Aprepitant]: 0.23.
For `Cc1nc(Nc2ncc(C(=O)Nc3c(C)cccc3Cl)s2)cc(N2CCN(CCO)CC2)n1` [Dasatinib], the “habituation to 1-s acoustic pulses” value is -0.705.
In the case of `Nc1nc(F)nc2c1ncn2[C@@H]1O[C@H](CO)[C@@H](O)[C@@H]1O` [Fludarabine], the “habituation to 1-s acoustic pulses” value was -1.56.
As for `OCCN(CCO)c1nc(N2CCCCC2)c2nc(N(CCO)CCO)nc(N3CCCCC3)c2n1` [Dipyridamole], the “habituation to 1-s acoustic pulses” value is 0.822.
Take `O=C(O)c1cc(/N=N/c2ccc(S(=O)(=O)Nc3ccccn3)cc2)ccc1O` [Sulfasalazine]: the “habituation to 1-s acoustic pulses” value was 0.389.
For `CC(=O)Oc1ccccc1C(=O)O` [Aspirin], the “habituation to 1-s acoustic pulses” value was -5.13.
The same measure for `CC1=Nc2ccc(Cl)cc2S(=O)(=O)N1` [Diazoxide]: 9.12; for `COc1cc(Nc2c(C#N)cnc3cc(OCCCN4CCN(C)CC4)c(OC)cc23)c(Cl)cc1Cl` [Bosutinib]: 0.4; for `CCCCNc1cc(C(=O)O)cc(S(N)(=O)=O)c1Oc1ccccc1` [Bumetanide]: -0.875.
`CC(c1cc2ccccc2s1)N(O)C(N)=O` (stereo not given) [Zileuton]: the “habituation to 1-s acoustic pulses” value is 7.12.
As to `OCc1cc(C(O)CNCCCCCCOCCCCc2ccccc2)ccc1O` (stereo not given) [Salmeterol xinafoate], the “habituation to 1-s acoustic pulses” value is 0.0601.
Consider `CCOc1nc2cccc(C(=O)O)c2n1Cc1ccc(-c2ccccc2-c2nnn[nH]2)cc1` [Candesartan], for which the “habituation to 1-s acoustic pulses” value amounted to 4.86.
The same measure for `COc1c(C)c2c(c(O)c1C/C=C(\C)CCC(=O)OCCN1CCOCC1)C(=O)OC2` [Mycophenolate mofetil]: 0.172; for `CC(C)[C@H]1CC[C@H](C(=O)N[C@H](Cc2ccccc2)C(=O)O)CC1` [Nateglinide]: 0.774.
The same measure for `CCCC1O[C@@H]2C[C@H]3[C@@H]4CCC5=CC(=O)C=C[C@]5(C)[C@H]4[C@@H](O)C[C@]3(C)[C@]2(C(=O)CO)O1` (stereo not given in full) [Budesonide]: -1.73; for `O=C1CCc2cc(OCCCCc3nnnn3C3CCCCC3)ccc2N1` [Cilostazol]: -0.365; for `O=C(Nc1c(Cl)cncc1Cl)c1ccc(OC(F)F)c(OCC2CC2)c1` [Roflumilast]: -1.13.
As for `O=C(NCC1CCCCN1)c1cc(OCC(F)(F)F)ccc1OCC(F)(F)F` (stereo not given) [Flecainide acetate], the “habituation to 1-s acoustic pulses” value was -2.35.
The same measure for `C[C@]12CC[C@@H]3c4ccc(O)cc4C[C@@H](CCCCCCCCC[S+]([O-])CCCC(F)(F)C(F)(F)F)[C@H]3[C@@H]1CC[C@@H]2O` (stereo not given in full): -2.82.
As for `CCOc1cc(CC(=O)N[C@@H](CC(C)C)c2ccccc2N2CCCCC2)ccc1C(=O)O` [Repaglinide], the figure is -8.43; as for `COc1ccccc1OCCNCC(O)COc1cccc2[nH]c3ccccc3c12` (stereo not given) [Carvedilol], 2.04.
